Laboratory results reported in article PMC11006913.
Substitutions are numbered along the chain they refer to.

Legend:
Experiment in all cases: PBM; 200 nM protein, PBS
Details in all cases: dsDNA, one strand shown
HOXB4 = HOXB4 (Homo sapiens, UniProt P17483 148-234)
HOXB9 [1] = biological target: HOXB9 (Homo sapiens, UniProt P17482 171-250, T197M)
HOXC9 [2] = biological target: HOXC9 (Homo sapiens, UniProt P31274 178-260, K195R)
VENTX = biological target: T1, VENTX (Homo sapiens, UniProt O95231 78-163)
T1 sequence: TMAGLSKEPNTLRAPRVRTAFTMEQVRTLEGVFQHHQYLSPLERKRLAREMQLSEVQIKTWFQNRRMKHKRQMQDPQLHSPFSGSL

HOXC10 [3] = biological target: HOXC10 (Homo sapiens, UniProt Q9NYD6 254-340)
HOXC10 (Homo sapiens, UniProt Q9NYD6 254-340), sequence (Q9NYD6 254-340): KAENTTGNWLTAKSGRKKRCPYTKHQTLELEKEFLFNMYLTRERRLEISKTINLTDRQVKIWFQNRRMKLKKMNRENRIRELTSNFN

PAX4 [4] = biological target: T2, PAX4 (Homo sapiens, UniProt O43316 9-242, R200K)
T2 sequence: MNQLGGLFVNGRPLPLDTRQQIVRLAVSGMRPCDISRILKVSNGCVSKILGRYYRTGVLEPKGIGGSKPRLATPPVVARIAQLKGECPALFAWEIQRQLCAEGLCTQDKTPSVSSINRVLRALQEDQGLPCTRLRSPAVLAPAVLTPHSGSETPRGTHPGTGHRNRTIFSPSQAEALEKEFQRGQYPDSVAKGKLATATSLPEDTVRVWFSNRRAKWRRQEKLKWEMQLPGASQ

PAX4 [5] = biological target: T3, PAX4 (Homo sapiens, UniProt O43316 9-242)
T3 sequence: T2 sequence with K192R

HOXB9 [6] = biological target: HOXB9 (Homo sapiens, UniProt P17482 171-250)
HOXB9 (Homo sapiens, UniProt P17482 171-250), sequence (P17482 171-250): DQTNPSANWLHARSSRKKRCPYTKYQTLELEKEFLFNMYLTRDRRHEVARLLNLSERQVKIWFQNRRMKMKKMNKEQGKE

HOXC9 [7] = biological target: HOXC9 (Homo sapiens, UniProt P31274 178-260)
HOXC9 (Homo sapiens, UniProt P31274 178-260), sequence (P31274 178-260): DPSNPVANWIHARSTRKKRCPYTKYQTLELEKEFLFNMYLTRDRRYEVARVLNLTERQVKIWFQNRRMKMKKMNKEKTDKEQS

HOXC9 [8] = biological target: HOXC9 (Homo sapiens, UniProt P31274 178-260, R193K)
HOXC9 (Homo sapiens, UniProt P31274 178-260, R193K), sequence (P31274 178-260 R193K): as the sequence (P31274 178-260) above, with R16K counted along it

PAX4 [9] = biological target: T4, PAX4 (Homo sapiens, UniProt O43316 9-242, F177V)
T4 sequence: T2 sequence with F169V, K192R

HOXC10 [10] = biological target: HOXC10 (Homo sapiens, UniProt Q9NYD6 254-340, K271E)
HOXC10 (Homo sapiens, UniProt Q9NYD6 254-340, K271E), sequence (Q9NYD6 254-340 K271E): as the sequence (Q9NYD6 254-340) above, with K18E counted along it

PAX4 [11] = biological target: T5, PAX4 (Homo sapiens, UniProt O43316 9-242, F177Y)
T5 sequence: T2 sequence with F169Y, K192R

VAX1 = VAX1 (Homo sapiens, UniProt Q5SQQ9 86-172)
VAX1, sequence (Q5SQQ9 86-172): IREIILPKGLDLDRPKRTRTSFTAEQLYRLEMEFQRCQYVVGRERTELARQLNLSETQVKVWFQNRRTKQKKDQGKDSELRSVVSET

HOXB9 [12] = biological target: HOXB9 (Homo sapiens, UniProt P17482 171-250, R186Q)
HOXB9 (Homo sapiens, UniProt P17482 171-250, R186Q), sequence (P17482 171-250 R186Q): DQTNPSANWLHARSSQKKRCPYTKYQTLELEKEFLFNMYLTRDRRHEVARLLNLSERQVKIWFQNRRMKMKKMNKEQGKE

HOXC9 [13] = biological target: HOXC9 (Homo sapiens, UniProt P31274 178-260, R222W)
HOXC9 (Homo sapiens, UniProt P31274 178-260, R222W), sequence (P31274 178-260 R222W): as the sequence (P31274 178-260) above, with R45W counted along it

PAX4 [14] = biological target: T6, PAX4 (Homo sapiens, UniProt O43316 9-242, R227W)
T6 sequence: T2 sequence with K192R, R219W

HOXA2 [15] = biological target: HOXA2 (Homo sapiens, UniProt O43364 129-215, Y150S)
HOXA2 (Homo sapiens, UniProt O43364 129-215, Y150S), sequence (O43364 129-215 Y150S): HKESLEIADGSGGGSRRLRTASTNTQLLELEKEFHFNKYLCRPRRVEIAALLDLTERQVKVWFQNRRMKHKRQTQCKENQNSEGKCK

HOXA2 [16] = biological target: HOXA2 (Homo sapiens, UniProt O43364 129-215)
HOXA2 (Homo sapiens, UniProt O43364 129-215), sequence (O43364 129-215): as the sequence (O43364 129-215 Y150S) above, with S22Y counted along it

HOXB6 = HOXB6 (Homo sapiens, UniProt P17509 132-218)
HOXB6, sequence (P17509 132-218): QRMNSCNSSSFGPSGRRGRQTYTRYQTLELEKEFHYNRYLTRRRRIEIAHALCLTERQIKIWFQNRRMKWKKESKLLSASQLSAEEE

HOXB4, sequence (P17483 148-234): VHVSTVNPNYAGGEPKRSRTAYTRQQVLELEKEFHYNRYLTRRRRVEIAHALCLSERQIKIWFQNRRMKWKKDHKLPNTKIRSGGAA
HOXC9 (Homo sapiens, UniProt P31274 178-260, K195R), sequence (P31274 178-260 K195R): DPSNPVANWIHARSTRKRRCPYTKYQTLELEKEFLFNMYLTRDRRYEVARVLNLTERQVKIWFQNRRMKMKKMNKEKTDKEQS
HOXB9 (Homo sapiens, UniProt P17482 171-250, T197M), sequence (P17482 171-250 T197M): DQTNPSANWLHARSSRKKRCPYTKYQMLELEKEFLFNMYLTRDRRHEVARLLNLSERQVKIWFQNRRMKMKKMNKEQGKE

Sequence | binding signal (HOXB4) | binding signal (HOXB9 [1]) | binding signal (HOXC9 [2]) | binding signal (VENTX) | binding signal (HOXC10 [3]) | binding signal (PAX4 [4]) | binding signal (PAX4 [5]) | binding signal (HOXB9 [6]) | binding signal (HOXC9 [7]) | binding signal (HOXC9 [8]) | binding signal (PAX4 [9]) | binding signal (HOXC10 [10]) | binding signal (PAX4 [11]) | binding signal (VAX1) | binding signal (HOXB9 [12]) | binding signal (HOXC9 [13]) | binding signal (PAX4 [14]) | binding signal (HOXA2 [15]) | binding signal (HOXA2 [16]) | binding signal (HOXB6)
ATTAATTA | 13.7 upbm affinity estimate (log intensity, higher = more binding, comparable within an allelic series) | 10.6 upbm affinity estimate (log intensity, higher = more binding, comparable within an allelic series) | 13.3 upbm affinity estimate (log intensity, higher = more binding, comparable within an allelic series) | 13.2 upbm affinity estimate (log intensity, higher = more binding, comparable within an allelic series) | 12.6 upbm affinity estimate (log intensity, higher = more binding, comparable within an allelic series) | 12.2 upbm affinity estimate (log intensity, higher = more binding, comparable within an allelic series) | 12.8 upbm affinity estimate (log intensity, higher = more binding, comparable within an allelic series) | 12.6 upbm affinity estimate (log intensity, higher = more binding, comparable within an allelic series) | 13.2 upbm affinity estimate (log intensity, higher = more binding, comparable within an allelic series) | 13.2 upbm affinity estimate (log intensity, higher = more binding, comparable within an allelic series) | 11.1 upbm affinity estimate (log intensity, higher = more binding, comparable within an allelic series) | 12.7 upbm affinity estimate (log intensity, higher = more binding, comparable within an allelic series) | 11.6 upbm affinity estimate (log intensity, higher = more binding, comparable within an allelic series) | 13.8 upbm affinity estimate (log intensity, higher = more binding, comparable within an allelic series) | 12.3 upbm affinity estimate (log intensity, higher = more binding, comparable within an allelic series) | 11.5 upbm affinity estimate (log intensity, higher = more binding, comparable within an allelic series) | 11.4 upbm affinity estimate (log intensity, higher = more binding, comparable within an allelic series) | 11.1 upbm affinity estimate (log intensity, higher = more binding, comparable within an allelic series) | 13.3 upbm affinity estimate (log intensity, higher = more binding, comparable within an allelic series) | 12.8 upbm affinity estimate (log intensity, higher = more binding, comparable within an allelic series)
ATTAATTG | 13.4 upbm affinity estimate (log intensity, higher = more binding, comparable within an allelic series) | 10.3 upbm affinity estimate (log intensity, higher = more binding, comparable within an allelic series) | 12.8 upbm affinity estimate (log intensity, higher = more binding, comparable within an allelic series) | 12.8 upbm affinity estimate (log intensity, higher = more binding, comparable within an allelic series) | 12.2 upbm affinity estimate (log intensity, higher = more binding, comparable within an allelic series) | 11.8 upbm affinity estimate (log intensity, higher = more binding, comparable within an allelic series) | 12.4 upbm affinity estimate (log intensity, higher = more binding, comparable within an allelic series) | 12.2 upbm affinity estimate (log intensity, higher = more binding, comparable within an allelic series) | 12.9 upbm affinity estimate (log intensity, higher = more binding, comparable within an allelic series) | 12.7 upbm affinity estimate (log intensity, higher = more binding, comparable within an allelic series) | 10.7 upbm affinity estimate (log intensity, higher = more binding, comparable within an allelic series) | 12.2 upbm affinity estimate (log intensity, higher = more binding, comparable within an allelic series) | 11.2 upbm affinity estimate (log intensity, higher = more binding, comparable within an allelic series) | 13.2 upbm affinity estimate (log intensity, higher = more binding, comparable within an allelic series) | 11.8 upbm affinity estimate (log intensity, higher = more binding, comparable within an allelic series) | 11.2 upbm affinity estimate (log intensity, higher = more binding, comparable within an allelic series) | 11 upbm affinity estimate (log intensity, higher = more binding, comparable within an allelic series) | 11 upbm affinity estimate (log intensity, higher = more binding, comparable within an allelic series) | 12.6 upbm affinity estimate (log intensity, higher = more binding, comparable within an allelic series) | 12.3 upbm affinity estimate (log intensity, higher = more binding, comparable within an allelic series)
ATTAATGA | 13.5 upbm affinity estimate (log intensity, higher = more binding, comparable within an allelic series) | 10.4 upbm affinity estimate (log intensity, higher = more binding, comparable within an allelic series) | 13 upbm affinity estimate (log intensity, higher = more binding, comparable within an allelic series) | 12.8 upbm affinity estimate (log intensity, higher = more binding, comparable within an allelic series) | 12.5 upbm affinity estimate (log intensity, higher = more binding, comparable within an allelic series) | 11.8 upbm affinity estimate (log intensity, higher = more binding, comparable within an allelic series) | 12.3 upbm affinity estimate (log intensity, higher = more binding, comparable within an allelic series) | 12.2 upbm affinity estimate (log intensity, higher = more binding, comparable within an allelic series) | 13 upbm affinity estimate (log intensity, higher = more binding, comparable within an allelic series) | 12.9 upbm affinity estimate (log intensity, higher = more binding, comparable within an allelic series) | 10.6 upbm affinity estimate (log intensity, higher = more binding, comparable within an allelic series) | 12.3 upbm affinity estimate (log intensity, higher = more binding, comparable within an allelic series) | 11.1 upbm affinity estimate (log intensity, higher = more binding, comparable within an allelic series) | 13.4 upbm affinity estimate (log intensity, higher = more binding, comparable within an allelic series) | 11.9 upbm affinity estimate (log intensity, higher = more binding, comparable within an allelic series) | 11.2 upbm affinity estimate (log intensity, higher = more binding, comparable within an allelic series) | 11 upbm affinity estimate (log intensity, higher = more binding, comparable within an allelic series) | 11 upbm affinity estimate (log intensity, higher = more binding, comparable within an allelic series) | 12.9 upbm affinity estimate (log intensity, higher = more binding, comparable within an allelic series) | 12.3 upbm affinity estimate (log intensity, higher = more binding, comparable within an allelic series)
ATAATTAT | 13.7 upbm affinity estimate (log intensity, higher = more binding, comparable within an allelic series) | 10.4 upbm affinity estimate (log intensity, higher = more binding, comparable within an allelic series) | 12.9 upbm affinity estimate (log intensity, higher = more binding, comparable within an allelic series) | 12.3 upbm affinity estimate (log intensity, higher = more binding, comparable within an allelic series) | 12.3 upbm affinity estimate (log intensity, higher = more binding, comparable within an allelic series) | 11.9 upbm affinity estimate (log intensity, higher = more binding, comparable within an allelic series) | 12.4 upbm affinity estimate (log intensity, higher = more binding, comparable within an allelic series) | 12 upbm affinity estimate (log intensity, higher = more binding, comparable within an allelic series) | 12.9 upbm affinity estimate (log intensity, higher = more binding, comparable within an allelic series) | 12.8 upbm affinity estimate (log intensity, higher = more binding, comparable within an allelic series) | 10.9 upbm affinity estimate (log intensity, higher = more binding, comparable within an allelic series) | 12.1 upbm affinity estimate (log intensity, higher = more binding, comparable within an allelic series) | 11.3 upbm affinity estimate (log intensity, higher = more binding, comparable within an allelic series) | 13.2 upbm affinity estimate (log intensity, higher = more binding, comparable within an allelic series) | 11.7 upbm affinity estimate (log intensity, higher = more binding, comparable within an allelic series) | 11.2 upbm affinity estimate (log intensity, higher = more binding, comparable within an allelic series) | 11.3 upbm affinity estimate (log intensity, higher = more binding, comparable within an allelic series) | 10.9 upbm affinity estimate (log intensity, higher = more binding, comparable within an allelic series) | 13.1 upbm affinity estimate (log intensity, higher = more binding, comparable within an allelic series) | 12.4 upbm affinity estimate (log intensity, higher = more binding, comparable within an allelic series)
